# Laboratory results as given in PubChem BioAssay (EPA / NIEHS).
# Inconclusive results are not listed. Activity calls are given as the source filed them. How the source made its calls: active means hit-call score of the fitted dose curve at least 0.9, where 1 is the maximum; inconclusive means response in the unintended direction; inactive means score below 0.9.
# Experiment: Tanguay_ZF_120hpf_NC_legacy: (Legacy) Oregon State University Tanguay Lab 120 Hour Post-fertilization zebrafish Assay for Notochord and Tail Malformation (AID 2283656)
# Protocol: Tanguay_ZF_120hpf_legacy is a whole embryo, multiplexed endpoint assay using zebrafish larvae exposed for 120 hours post fertilization on a 96-well plate.Tanguay_ZF_120hpf_NC_legacy is one of one assay component(s) measured or calculated from the Tanguay_ZF_120hpf_legacy assay. It is designed to make measurements of zebrafish development as detected with brightfield microscopy of developing zebrafish embryos.Data from the assay component Tanguay_ZF_120hpf_NC_legacy was analyzed into 1 assay endpoints. This assay endpoint, Tanguay_ZF_120hpf_NC_legacy, was analyzed in the positive analysis fitting direction relative to DMSO as the negative control and baseline of activity. Using a type of morphology reporter, gain-of-signal activity can be used to understand changes in developmentals as they relate to the whole embryo. To generalize the intended target to other relatable targets, this assay endpoint is annotated to the zebrafish development intended target family, where the subfamily is embryonic notochord morphogenesis.
# Zebrafish husbandry: Tropical 5D wild-type adult zebrafish were housed in at an approximate density of 1000 per 100 gallon tank at the Sinnhuber Aquatic Research Laboratory, Oregon State University, Corvallis, OR. Each tank was kept at standard laboratory conditions of 28C on a 14-h light/10-h dark photoperiod in fish water consisting of reverse osmosis water supplemented with a commercially available salt (Instant Ocean). Spawning funnels were placed into the tanks the night prior, and embryos were collected and staged. To increase bioavailability, the chorion was enzymatically removed using pronase (63.6mg/ml, >/= 3.5U/mg, Sigma-Aldrich: P5147) at 4 hours post fertilization (hpf) using a custom automated dechorionator.Chemical exposures: Six hpf dechorionated embryos were placed 1 embryo per well in a 96-well plate prefilled with 90 ul of EM using automated embryo placement systems (AEPS). Ten microliters of each row of dilution plate 2 was added to 2 exposure plates. The final DMSO concentration used was 0.64% (vol/vol). Thirty-two embryos were also exposed to 5uM trimethyltin chloride (positive control). Plates were sealed to prevent evaporation and foil covered to reduce light exposure and kept in a 28C incubator. Embryos were statically exposed until 120 hpf. At 24 hpf, embryos were assessed for photomotor response using a custom photomotor response analysis tool (PRAT) and for developmental toxicity endpoints (MO24: mortality at 24 hpf, DP: developmental progression, SM: spontaneous movement, and NC: notochord distortion). At 120 hpf, locomotor activity was measured using Viewpoint Zebralab and assessed for 18 endpoints. Zebrafish acquisition and analysis program (ZAAP), a custom program designed to inventory, acquire, and manage zebrafish data, was used to collect developmental endpoints as either present or absent (i.e., binary responses were recorded). If mortality occurred for an embryo (at either 24 or 120 hpf), the non-mortality endpoints were not measured.
row,Compound,outcome
1,CC(C)(c1ccccc1)c1ccc(O)cc1,inactive
2,CCCCCCCCCc1ccc(O)cc1,inactive
3,CC(c1ccc(O)cc1)(c1ccc(O)cc1)c1ccc(O)cc1,inactive
4,O=C(NC(=O)c1cc(F)c(F)cc1Cl)Nc1cc(F)ccc1N1CCC(C(=O)O)CC1,inactive
5,CCC(=O)O[C@H]1CC[C@H]2[C@@H]3CCC4=CC(=O)CC[C@]4(C)[C@H]3CC[C@]12C,inactive
6,Clc1ccc(C(c2ccccc2Cl)C(Cl)(Cl)Cl)cc1 (stereo not given),inactive
7,COS(=O)(=O)OC,inactive
8,Cc1cc(-c2ccc(N)c(C)c2)ccc1N,inactive
9,Nc1ccc(-c2ccc(N)cc2)cc1,inactive
10,CC(C)C(=O)OCC(C)(C)C(OC(=O)C(C)C)C(C)C (stereo not given),inactive
11,Oc1ccc(C(c2ccc(O)cc2)(C(F)(F)F)C(F)(F)F)cc1,inactive
12,CCCN(CCC)N=O,inactive
13,O=C(N[C@H]1CN2CCC1CC2)c1cc2ccoc2cn1,inactive
14,ClC1=C(Cl)[C@]2(Cl)[C@@H]3[C@H]4C[C@H]([C@@H]5O[C@H]45)[C@@H]3[C@@]1(Cl)C2(Cl)Cl,inactive
15,Cc1cccc([N+](=O)[O-])c1,inactive
16,O=C(O)C(F)(F)C(F)(F)C(F)(F)C(F)(F)C(F)(F)F,inactive
17,CO/C=C(/C(=O)OC)c1ccccc1COc1cccc(C(F)(F)F)n1,inactive
18,CCNc1nc(NC(C)C)nc(SC)n1,inactive
19,CCOP(=S)(OCC)SCSC(C)(C)C,inactive
20,CCC(C)(CC)c1cc(NC(=O)c2c(OC)cccc2OC)on1,inactive

row,Compound,outcome
1,O=C(O)C(F)(F)C(F)(F)C(F)(F)C(F)(F)C(F)(F)C(F)(F)C(F)(F)C(F)(F)C(F)(F)F,inactive
2,C=CC(=O)NCNC(=O)C=C,inactive
3,CCCCCCCCOC(=O)c1ccccc1C(=O)OCCCCCCCC,inactive
4,CN(C)CCO,inactive
5,Oc1c(Cl)c(Cl)c(Cl)c(Cl)c1Cl,inactive
6,O=S(=O)(O)C(F)(F)C(F)(F)C(F)(F)C(F)(F)F,inactive
7,Oc1ccc(Cl)cc1Cl,inactive
8,Cc1ccccc1O,inactive
9,CCC(C)c1cc([N+](=O)[O-])cc([N+](=O)[O-])c1O (stereo not given),inactive
10,Nn1cnnc1,inactive
11,CCOC(=O)C(O)(c1ccc(Cl)cc1)c1ccc(Cl)cc1,inactive
12,C=CC(N)=O,inactive
13,ClC1=C(Cl)[C@]2(Cl)[C@@H]3[C@@H]4C[C@@H]([C@H]5O[C@@H]45)[C@@H]3[C@@]1(Cl)C2(Cl)Cl,inactive
14,Clc1ccc(C(Cl)(Cl)Cl)cc1,inactive
15,CC(C)(O)C(=O)Nc1ccc([N+](=O)[O-])c(C(F)(F)F)c1,inactive
16,C[C@]12CCC(=O)C=C1CC[C@@H]1[C@@H]2CC[C@@]2(C)[C@H]1CC[C@]2(C)O,inactive
17,CCCCCCCCCC[N+](C)(C)CCCCCCCCCC,inactive
18,ClC1=C(Cl)[C@]2(Cl)[C@@H]3[C@@H](Cl)[C@H]4O[C@H]4[C@@H]3C1(Cl)C2(Cl)Cl,inactive
19,CN(C)c1nc(=O)n(C2CCCCC2)c(=O)n1C,inactive
20,N#Cc1ccc(N(CC(N)=O)CC(F)(F)F)cc1C(F)(F)F,inactive
